Assay results: PubChem BioAssay (Tox21)
Values joined by “and” are separate entries in the source; they are usually repeats but may differ in a detail not shown here. Equal values may be shown once. Inconclusive results are not listed. Where a call stands in place of a potency, no number is given. A number with no mark means an inactive call. Active and inactive are the calls of the source. Unless noted, calls follow the shape of the dose curve; as a rule, active = well fitted curve in the direction sought with a large enough effect in the repeat runs; inconclusive = weak or mixed curves; inactive = no such curve, though single readings can be large; an effect the other way counts as inactive or inconclusive.

Tests used:
[1] = qHTS assay to identify small molecule agonists of the endoplasmic reticulum stress response signaling pathway - cell viability counter screen (AID 1159517; calls by dose curve; also: nearly all actives have a fitted effect of over 50% in size; also: potency is read from the fitted curve at half-maximal effect;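 as to activity change, negative = cytotoxicity: HeLa cells carrying an ER stress response element beta-lactamase reporter; series mostly up to about 61 µM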)
Method in brief: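 HeLa cells carrying an ESRE-driven beta-lactamase reporter receive compound for 5 hr at 37 C. Cell viability is then gauged with CellTiter-Glo by luminescence, 30 min at room temperature.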

[2] = qHTS assay to identify small molecule antagonists of the retinoid-related orphan receptor gamma (ROR-gamma) signaling pathway - cell viability counter screen (AID 1159520); also: nearly all actives have a fitted effect of over 50% in size; also: potency is read from the fitted curve at half-maximal effect
Method in brief: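 Cytotoxicity was read from cellular ATP (CellTiter-Glo luminescence) after 16 hr at 37 C with 1 uM doxycycline induction. The inducer was added 2 hr after compound transfer to Tet-on ROR gamma CHO cells.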

[3] = molecular target: Nuclear receptor ROR-gamma (Homo sapiens) (UniProt P51449); assay: qHTS assay to identify small molecule antagonists of the retinoid-related orphan receptor gamma (ROR-gamma) signaling pathway (AID 1159521; also: nearly all actives have a fitted effect of over 50% in size; also: potency is read from the fitted curve at half-maximal effect;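 as to activity change, negative = inhibition: CHO cells with doxycycline inducible ROR-gamma driving an RORE luciferase reporter; top concentration of the series differs between compounds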)
Method in brief: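 Cells were plated, rested 4 h at 37 C, exposed to compounds for 2 h, then given 1 uM final doxycycline hyclate to induce RORγ expression. After 16 h, ONE-Glo luminescence from the ROR response element reporter was measured.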

[4] = qHTS assay to identify small molecule agonists of the AP-1 signaling pathway - cell viability counter screen (AID 1159525; calls by dose curve; also: nearly all actives have a fitted effect of over 55% in size; also: potency is read from the fitted curve at half-maximal effect)
Method in brief: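 Luminescent ATP readout (Cell Titer Glo, 30 min RT), normalised to DMSO and tetra n-octyl ammonium bromide controls. Cells were ME-180 AP-1-bla in 0.5% dialyzed FBS Opti-MEM, with a 5 h, 37 °C compound exposure.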

[5] = qHTS assay to identify small molecule agonists of the AP-1 signaling pathway (AID 1159526; calls by dose curve)
[6] = qHTS assay to identify small molecule antagonists of the retinoid acid receptor (RAR) signaling pathway - cell viability counter screen (AID 1159551); also: nearly all actives have a fitted effect of over 35% in size; also: potency is read from the fitted curve at half-maximal effect
Method in brief: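 Seed C3RL4 cells; next day add compound, then retinol to 1 uM final; incubate 6 h at 37 C; add CellTiter-Glo; read luminescence after 30 min at RT.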

[7] = qHTS assay to identify small molecule antagonists of the retinoic acid receptor (RAR) signaling pathway (AID 1159552; also: nearly all actives have a fitted effect of over 50% in size; also: potency is read from the fitted curve at half-maximal effect)
Method in brief: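 Retinol at 1 uM final stimulated RARE-luciferase expression in C3RL4 cells exposed to test compounds for 6 hr at 37 C. Reduced luminescence, read 30 min after detection reagent, indicated pathway antagonism.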

[8] = qHTS assay to identify small molecule antagonists of the estrogen related receptor (ERR) signaling pathway from Tox21 library - cell viability counter screen (AID 1224834); also: nearly all actives have a fitted effect of over 30% in size; also: potency is read from the fitted curve at half-maximal effect
Method in brief: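 CellTiter-Fluor fluorescence measured; ERR cells; 17.5 h compound incubation at 37 C; 30 min reagent step.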

[9] = molecular target: Luciferin 4-monooxygenase (Photinus pyralis) (UniProt P08659); assay: qHTS assay to identify small molecule inhibitors of firefly luciferase (AID 1224835); also: nearly all actives have a fitted effect of over 25% in size; also: potency is read from the fitted curve at half-maximal effect; as to activity change, negative = inhibition: series mostly up to about 120 µM
Method in brief: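 Inhibition of purified Photinus luciferase is measured by luminescence. Substrate levels (D-luciferin, ATP) sit at their KM values. Each compound is tested in a concentration series.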

[10] = qHTS assay to identify small molecule agonists of the endoplasmic reticulum stress response signaling pathway (AID 1159516; active = well fitted activation curve with a large enough effect in the signal ratio in the repeat runs, not every such curve was filed as active; the % refers to the signal ratio)
Method in brief: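 Reporter HeLa cells (ESRE-beta-lactamase) underwent 5 hr compound incubation at 37 C and 5% CO2 in quantitative HTS format. Detection followed 2 hr of FRET substrate loading at room temperature.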

[11] = molecular target: Retinoic acid receptor RXR-alpha (Homo sapiens) (UniProt P19793); assay: qHTS assay to identify small molecule agonists of the RXR signaling pathway (AID 1159527; calls by dose curve; also: nearly all actives have a fitted effect of over 35% in size)
Method in brief: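 Cells plated at 2,000/well, rested 5 hr at 37 C, pin-dosed with DMSO compound solutions, incubated 16 hr, then loaded with B/G FRET substrate for 2 hr at RT before dual-emission fluorescence reading.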

[12] = qHTS assay to identify small molecule agonists of the RXR signaling pathway - cell viability counter screen (AID 1159529); also: nearly all actives have a fitted effect of over 50% in size; also: potency is read from the fitted curve at half-maximal effect;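 as to activity change, negative = cytotoxicity: HEK 293T cells carrying an RXR-alpha UAS beta-lactamase reporter; series mostly up to about 77 µM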
Method in brief: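 Steps: seed RXR-alpha-UAS-bla HEK 293T cells in assay medium containing 2% charcoal-stripped FBS; incubate 5 hr; add compounds in DMSO; incubate 16 hr at 37 C; after the bla read, add CellTiter-Glo and read luminescence at 30 min.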

[13] = qHTS assay to identify small molecule agonists of the retinoic acid receptor (RAR) signaling pathway (AID 1159553)
Method in brief: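 Activation of retinol signaling was monitored via a RARE luciferase reporter in C3RL4 cells. After 6 hr compound treatment at 37 C, detection reagent was added for 30 min at room temperature before luminescence reading.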

[14] = qHTS assay to identify small molecule agonists of the NFkB signaling pathway - cell viability counter screen (AID 1159515; calls by dose curve; also: potency is read from the fitted curve at half-maximal effect; nearly all actives have a fitted effect of over 55% in size)
Method in brief: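 5 hr compound treatment of NFkB-bla ME-180 cells (2,000/well, seeded overnight beforehand), followed by reporter substrate for 1.5 hr. CellTiter-Glo added afterward; luminescence after 30 min RT.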

[15] = qHTS assay to identify small molecule antagonists of the estrogen related receptor (ERR) signaling pathway - cell viability counter screen (AID 1224818);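 also: series mostly up to about 46 µM; viability measured after 17.5 h of compound exposure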
Method in brief: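 In the same ERR cell assay, compound-treated wells (17.5 h, 37 C) were multiplexed with a fluorogenic viability reagent, CellTiter-Fluor, read after 30 min to flag cytotoxic substances.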

[16] = qHTS assay to identify small molecule antagonists of the estrogen related receptor (ERR) signaling pathway (AID 1224819)
Method in brief: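 qHTS in ERR cells, 2,000/well, 1536 format. Cpd (DMSO) added after 6 h settle, 18 h 37 C. One-Glo luminescence, 30 min RT.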

[17] = qHTS assay to identify small molecule agonists of the estrogen related receptor (ERR) signaling pathway (AID 1224820)
Method in brief: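 Cells: ERR line from NTP, 2,000/well. Pre-incubation 6 h, 37 C/5% CO2. Compound (DMSO) pin transfer, 18 h 37 C. One-Glo, 30 min RT, luminescence.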

[18] = system: estrogen-related receptor alpha (ERRalpha) with PGC-1alpha coactivator, human; assay: qHTS assay to identify small molecule antagonists of the estrogen related receptor signaling pathway with the pleiotropic PPARgamma coactivator (PGC) (AID 1224821; calls by dose curve)
Method in brief: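 Luminescent read-out (One-Glo, 30 min at room temperature) following 18 h treatment of PGC/ERR cells at 37 C with compounds delivered in DMSO. Cells had settled 6 h at 37 C/5% CO2 before dosing.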

[19] = qHTS assay to identify small molecule antagonists of the estrogen related receptor signaling pathway with the pleiotropic PPARgamma coactivator (PGC) cell viability counter screen (AID 1224822; also: potency is read from the fitted curve at half-maximal effect; as to viability change, negative = cytotoxic: series mostly up to about 46 µM)
Method in brief: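 Compounds in DMSO, with positive and negative controls, were applied to PGC/ERR cells (2,000/well) and left 17.5 h at 37 C before CellTiter-Fluor detection.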

[20] = qHTS assay to identify small molecule agonists of the estrogen related receptor signaling pathway with the pleiotropic PPARgamma coactivator (PGC) (AID 1224823)
Method in brief: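 Steps: plate PGC/ERR cells at 2,000 cells/well; incubate 6 h, 37 C/5% CO2; pin-transfer compounds (DMSO); incubate 18 h, 37 C; add One-Glo; 30 min RT; read luminescence.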

Retinoic acid receptor RXR-alpha (Homo sapiens), sequence (P19793 whole entry, looked up): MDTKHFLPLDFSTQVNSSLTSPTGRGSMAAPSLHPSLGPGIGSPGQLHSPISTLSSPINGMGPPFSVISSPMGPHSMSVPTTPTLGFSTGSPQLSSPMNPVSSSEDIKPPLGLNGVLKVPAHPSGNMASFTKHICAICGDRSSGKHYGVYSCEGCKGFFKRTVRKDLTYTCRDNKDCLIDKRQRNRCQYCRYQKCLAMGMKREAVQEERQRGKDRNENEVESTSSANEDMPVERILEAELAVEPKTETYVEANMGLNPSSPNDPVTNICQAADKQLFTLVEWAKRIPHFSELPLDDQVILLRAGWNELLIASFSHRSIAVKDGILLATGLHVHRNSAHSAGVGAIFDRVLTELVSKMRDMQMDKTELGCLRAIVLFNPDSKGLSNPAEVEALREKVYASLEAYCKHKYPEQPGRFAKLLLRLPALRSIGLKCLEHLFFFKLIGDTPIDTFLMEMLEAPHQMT
Luciferin 4-monooxygenase (Photinus pyralis), sequence (P08659 whole entry, looked up): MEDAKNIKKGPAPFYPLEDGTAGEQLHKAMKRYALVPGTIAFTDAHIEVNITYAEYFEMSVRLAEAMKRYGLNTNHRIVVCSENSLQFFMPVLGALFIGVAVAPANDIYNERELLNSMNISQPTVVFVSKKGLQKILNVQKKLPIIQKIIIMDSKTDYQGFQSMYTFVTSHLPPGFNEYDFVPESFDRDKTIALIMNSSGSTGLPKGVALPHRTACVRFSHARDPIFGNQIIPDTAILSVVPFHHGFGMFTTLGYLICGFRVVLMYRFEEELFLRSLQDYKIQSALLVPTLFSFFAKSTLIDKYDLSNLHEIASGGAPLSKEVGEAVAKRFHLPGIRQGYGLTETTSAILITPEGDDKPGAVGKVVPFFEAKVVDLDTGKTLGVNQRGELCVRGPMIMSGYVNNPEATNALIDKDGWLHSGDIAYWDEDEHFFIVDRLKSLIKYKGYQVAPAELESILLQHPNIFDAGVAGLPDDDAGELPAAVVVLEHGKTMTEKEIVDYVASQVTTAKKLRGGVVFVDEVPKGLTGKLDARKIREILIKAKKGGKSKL

CN(C)CCc1c[nH]c2ccc(O)cc12
Potency [1]: inactive
Potency [2]: inactive
Potency [3]: inactive
Potency [4]: inactive
Potency [5]: inactive
Potency [6]: inactive
Potency [7]: inactive
Potency [8]: inactive
Potency [9]: inactive

FC(F)(F)c1cccc(C2=CCN(CCc3ccc4ccccc4c3)CC2)c1
Potency [10]: inactive
Potency [1]: inactive
Potency [2]: inactive
Potency [3]: inactive
Potency [4]: inactive
outcome [11]: inactive
Potency [6]: inactive
Potency [7]: inactive
Potency [8]: inactive
Potency [9]: inactive

BrC(Br)Br
Potency [10]: inactive
Potency [2]: inactive
Potency [3]: inactive
Potency [4]: inactive
Potency [5]: inactive
Potency [12]: inactive
Potency [6]: inactive
Potency [7]: inactive
Potency [13]: inactive
Potency [8]: inactive
Potency [9]: inactive

CC(C)CCCCCOC(=O)c1ccccc1C(=O)OCCCCCC(C)C
Potency [10]: inactive
Potency [1]: inactive
Potency [2]: inactive
Potency [3]: inactive
Potency [4]: inactive
Potency [5]: inactive
Potency [12]: inactive
Potency [6]: inactive
Potency [7]: inactive
Potency [13]: inactive
Potency [8]: inactive
Potency [9]: inactive

Oc1ccc(C2(c3ccc(O)cc3)c3ccccc3-c3ccccc32)cc1
Potency [14]: 54.9 µM (active)
Potency [12]: 38.9 µM (active)
Potency [8]: 68.6 µM (active)
Potency [9]: inactive

CC(C)OS(C)(=O)=O
Potency [10]: inactive
Potency [2]: inactive
Potency [5]: inactive
outcome [11]: inactive
Potency [12]: inactive
Potency [6]: inactive
Potency [7]: inactive
Potency [8]: inactive
Potency [9]: inactive

O=C(O)C1C2CCC(O2)C1C(=O)O (stereo unspecified)
Potency [1]: inactive
Potency [2]: 44.5 µM (active)
Potency [3]: 13.9 µM (active) and 12.5 µM (active)
Potency [4]: inactive
Potency [5]: inactive
outcome [11]: inactive
Potency [12]: inactive
Potency [6]: inactive
Potency [7]: inactive
Potency [9]: inactive

FC(Cl)(Cl)Cl
Potency [10]: inactive
Potency [1]: inactive
Potency [2]: inactive
Potency [3]: inactive
Potency [4]: inactive
Potency [5]: inactive
outcome [11]: inactive
Potency [12]: inactive
Potency [6]: inactive
Potency [7]: inactive
Potency [8]: inactive
Potency [9]: inactive

CCOCCOC(C)=O
Potency [10]: inactive
Potency [2]: inactive
Potency [3]: inactive
Potency [4]: inactive
Potency [5]: inactive
Potency [12]: inactive
Potency [6]: inactive
outcome [15]: inactive
Potency [16]: inactive
outcome [17]: inactive
Potency [18]: inactive
Potency [19]: inactive
outcome [20]: inactive
Potency [8]: inactive
Potency [9]: inactive

Cc1cc(C)c(C2=C(OC(=O)CC(C)(C)C)C3(CCCC3)OC2=O)c(C)c1
Potency [10]: inactive
Potency [1]: inactive
Potency [2]: inactive
Potency [3]: inactive
Potency [4]: inactive
Potency [5]: inactive
outcome [11]: inactive
Potency [12]: inactive
Potency [6]: inactive
Potency [8]: inactive

O=C(O)c1cc[c]([Hg][Cl])cc1
Potency [10]: inactive
Potency [2]: 24.3 µM (active)
Potency [3]: 4.86 µM (active)
Potency [12]: 43.6 µM (active)
Potency [8]: 13.7 µM (active)
Potency [9]: 5.03 µM (active)

Brc1c(Br)c(Br)c(Oc2c(Br)c(Br)c(Br)c(Br)c2Br)c(Br)c1Br
activity, negative = cytotoxicity [2]: -0.215% [at 19 µM]
activity change, negative = inhibition [3]: 5.56% [at 19 µM]
viability change, negative = cytotoxic [4]: 2.51% [at 15.8 µM]
activation [5]: 8.87% [at 15.8 µM]
activation [11]: 5.85% [at 15.8 µM]
activity change, negative = cytotoxicity [12]: 2.64% [at 15.8 µM]
activity change, negative = cytotoxicity [6]: 2.15% [at 19 µM]
activity, negative = inhibition [7]: -8.07% [at 19 µM]
viability change, negative = cytotoxic [8]: 0.115% [at 19 µM]
activity change, negative = inhibition [9]: 1.46% [at 23.6 µM]

CC1(C)CN=C(NN=C(/C=C/c2ccc(C(F)(F)F)cc2)/C=C/c2ccc(C(F)(F)F)cc2)NC1
Potency [1]: 49 µM (active)
Potency [2]: 24.3 µM (active)
Potency [3]: 12.2 µM (active)
Potency [4]: 43.6 µM (active)
Potency [12]: 13.8 µM (active)
Potency [6]: 43.3 µM (active)
Potency [7]: 9.69 µM (active)
Potency [8]: 21.7 µM (active)
Potency [9]: inactive

Nc1ccc([N+](=O)[O-])cc1Cl
Potency [2]: inactive
Potency [3]: inactive
Potency [4]: inactive
Potency [5]: inactive
outcome [11]: inactive
Potency [12]: inactive
Potency [6]: inactive
Potency [7]: inactive

Oc1ccc(C(c2ccc(O)cc2)(C(F)(F)F)C(F)(F)F)cc1
Potency [1]: 49 µM (active)
outcome [11]: inactive
Potency [12]: 48.8 µM (active)
Potency [6]: inactive
Potency [8]: 54.2 µM (active)
Potency [9]: inactive

Oc1ccc(C2(c3ccc(O)cc3)CCCCC2)cc1
Potency [1]: 46.4 µM (active)
Potency [12]: 36.8 µM (active)
Potency [6]: inactive
Potency [7]: 41 µM (active)
Potency [8]: 57.9 µM (active)
Potency [9]: inactive

O=c1[nH]c2ccccc2n1CCCN1CCC(n2c(=O)[nH]c3cc(Cl)ccc32)CC1
Potency [1]: inactive
Potency [2]: inactive
Potency [4]: inactive
Potency [12]: 16.9 µM (active)
Potency [6]: inactive
Potency [7]: inactive
Potency [19]: 23.7 µM (active)
Potency [8]: 29.8 µM (active)

Clc1ccc(C(c2ccccc2Cl)C(Cl)(Cl)Cl)cc1 (stereo unspecified)
Potency [1]: 43.9 µM (active)
Potency [3]: 40.2 µM (active)
Potency [4]: 36.1 µM (active)
Potency [12]: 49.3 µM (active) and 25.6 µM (active)
Potency [6]: inactive
Potency [9]: inactive
